NCF1 inh: p47phox (human) inhibition | P14598 | p47phox/p22phox peptide binding, fluorescence polarization, 2 h | inhibition, % at 24.7 µM | 220,000 tested, 0.53% active | AID 1274;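 note: 0% = p47phox with labelled peptide and 100% = labelled peptide alone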
eIF4E-4G inh: inhibitors of eIF4E and eIF4G interaction in translation initiation; TR-FRET eIF4E-eIF4GI(517-606) binding, 2 h; 220,000 tested, 0.37% active; inhibition, % at 21.7 µM; P63073+Q04637;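 note: 0% = full FRET control wells and 100% = background wells lacking eIF4GI fragment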
Bim-Mcl-1: disrupts Bim peptide binding to human Mcl-1 | inhibition, % at 10 µM | Q07820 | 190,000 tested, 0.1% active | Bead-based flow cytometry, Bim peptide-Mcl-1 binding; in the data active = inhibition above about 40%;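 note: 0% = no compound tracer wells and 100% = peptide blocker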
Target sequence (Q07820 whole entry, looked up): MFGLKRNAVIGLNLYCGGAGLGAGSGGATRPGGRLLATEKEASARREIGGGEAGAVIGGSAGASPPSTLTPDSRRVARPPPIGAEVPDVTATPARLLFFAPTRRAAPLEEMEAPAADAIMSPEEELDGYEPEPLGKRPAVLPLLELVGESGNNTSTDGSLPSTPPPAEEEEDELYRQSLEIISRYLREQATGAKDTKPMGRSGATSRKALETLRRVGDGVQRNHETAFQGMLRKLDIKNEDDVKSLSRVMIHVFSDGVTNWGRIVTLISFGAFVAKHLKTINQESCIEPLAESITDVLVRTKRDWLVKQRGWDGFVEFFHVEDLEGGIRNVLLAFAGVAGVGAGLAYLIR
Mcl1-Noxa inh: Mcl-1/Noxa interaction inhibition; 220,000 tested, 1.5% active; inhibition, % at 21.7 µM; Q07820; AID 1022; TR-FRET Mcl-1/Noxa peptide binding, 2 h;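 active = compounds that cut the protein-peptide binding signal by more than 50% relative to plate controls in a single-dose test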;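 note: His-tagged Mcl-1 with rhodamine Noxa BH3 peptide and terbium anti-His antibody; 0% = Mcl-1 plus Noxa peptide wells and 100% = peptide-only wells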
14-3-3 Bad PPI: disrupts binding of bovine 14-3-3 zeta to phospho-Bad peptide. P63103. TR-FRET 14-3-3zeta/Dy647-pBad peptide displacement, 1 h. inhibition, % at 21.7 µM. 220,000 tested, 0.71% active;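 active = inhibition above about 70%, limit read from the data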;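 note: 0% = full 14-3-3 plus peptide FRET controls and 100% = background without 14-3-3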
Target sequence (P63103 whole entry, looked up): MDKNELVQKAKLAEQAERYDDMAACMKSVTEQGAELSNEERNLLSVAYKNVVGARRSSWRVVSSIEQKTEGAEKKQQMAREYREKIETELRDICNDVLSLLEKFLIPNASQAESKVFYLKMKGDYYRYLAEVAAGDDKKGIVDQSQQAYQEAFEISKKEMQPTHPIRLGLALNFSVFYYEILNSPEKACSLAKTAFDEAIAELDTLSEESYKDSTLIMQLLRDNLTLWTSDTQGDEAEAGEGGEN
Mcl1 Bid PPI: Mcl-1/Bid interaction inhibition; 220,000 tested, 0.97% active; TR-FRET Mcl-1/Bid-Dy647 peptide binding, 1536-well; inhibition, % at 21.7 µM;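 active = compounds that cut the binding signal by more than half at the single screening dose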;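 note: His-tagged Mcl-1 with europium anti-His antibody binding Bid BH3 peptide; 0% = Mcl-1 plus peptide wells and 100% = peptide-only wells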
An asterisk follows results filed as active; . = no result given; [ ] = remark or other dose. The list is not random: actives were taken first. Their share in the collection is about 3.4%.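 Rule for the calls, unless noted: active = inhibition above about 30% (limit read from the data); inactive = the rest.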

SMILES | NCF1 inh | eIF4E-4G inh | Bim-Mcl-1 | Mcl1-Noxa inh | 14-3-3 Bad PPI | Mcl1 Bid PPI
O=C(Cc1ccccc1)NC1c2ccccc2-c2ccccc21 | 6 | 0 | 9 | 16 | 11 | -3
O=[N+]([O-])c1cc(Br)c(O)c(/C=N/Nc2nnnn2-c2cccc3ccccc23)c1 | -42 | 44*[fluorescence artefact?] | -1 | 34 | 43 | 66*
O=C1/C(=C\c2ccc(O)c(O)c2)C(c2ccccc2)=NN1c1ccccc1 | -31 | 13 | 1 | 71* | 41 | -34
COc1ccc(CNS(=O)(=O)c2ccc(F)c(C(=O)Nc3ccc(OC)cc3)c2)cc1 | -1 | 2 | -2 | 53* | -3 | -12
Cc1ccc(C(=O)C2C(=O)c3ccccc3C2=O)cc1 | 8 | 9 | -3 | 10 | 82* | 6
Cc1ccc(-c2cc(C(=O)N3CCN(c4ccc(F)cc4)CC3)c3ccccc3n2)o1 | -10 | . | 0 | 44 | . | -62
CC(=O)OCCCNc1cc(Sc2ccc(C)cc2)c2nonc2c1[N+](=O)[O-] | -11 | 2 | 0 | 10 | 0 | -6
ClCc1nnc(-c2cc3c(s2)CCCC3)o1 | -12 | 5 | -2 | 13 | -5 | 2
COc1cccc(/C(C#N)=C/c2c(-c3ccc(Cl)cc3)nc3c(C)cccn23)c1 | -10 | 8 | 0 | -7 | 71* | -26
Cc1cccc(OCCCC(=O)Nc2ccc(Br)cc2)c1 | -10 | 3 | -5 | 11 | 7 | 9
O=C(N/N=C/c1cc(Br)ccc1O)c1ccncc1 | -3 | -2 | . | -69 | -8 | -104
CCC(=O)NC(=S)NNC(=O)COc1ccc(Br)cc1 | 1 | -3 | 0 | -42 | -14 | -70
COC(=O)c1cc(C(=O)OC)cc(N2C(=O)CC(Sc3nc(C)cc(C)n3)C2=O)c1 (stereo not given) | -12 | -8 | 2 | 8 | 9 | -11
O=C(c1c[nH]c2ccc(S(=O)(=O)N3CCOCC3)cc2c1=O)N1CCCC1 | 3 | 3 | -3 | 20 | -2 | -12
CCCSc1nc(C)nc2c1c(=O)n(C)c(=O)n2C | -8 | 5 | -1 | -4 | 10 | 88*
Cc1nc(-c2cccc(S(=O)(=O)N3CCCC(C)C3)c2)cs1 (stereo not given) | -15 | 12 | 0 | 9 | 80* | -8
CN(C)CCOc1ccc(C(C)(C)c2ccccc2)cc1 | . | 5 | -1 | 26 | 58 | 65*
O=c1c2ccccc2nc(/C=C/c2ccc([N+](=O)[O-])cc2)n1CCCO | -14 | 1 | -2 | 15 | -12 | -15
CC1=C(C#N)c2nc(N)c(C#N)c(C)c2/C1=C\c1ccc(-c2ccccc2C(=O)O)o1 | 37* | 12 | 5 | 82* | 56 | -6
CCOc1ccccc1NC(=S)NCCc1ccccc1 | -7 | 0 | 0 | 11 | -3 | -43
Cc1c(/C(O)=C2/C(=O)C(=O)N(CCN(C)C)C2c2ccc(C(C)C)cc2)cnn1-c1ccccc1 (stereo not given) | -1 | 0 | . | -29 | 88* | -78
Oc1[nH]c(=S)sc1C=C1N=c2ccccc2=N1 | -35 | -3 | . | 17 | -11 | -45
Cc1c(C(=O)NN2CCOCC2)oc2c1ccc1ccccc12 | 1 | -4 | 0 | 15 | -11 | -6
O=C(O)c1c[nH]c2c(C(F)(F)F)cccc2c1=O | -7 | -5 | -1 | 7 | 39 | 53*
CSC(=S)N/N=C(\C)c1ccc(Br)cc1 | 2 | 0 | -1 | -34 | -22 | -69
SMILES | NCF1 inh | eIF4E-4G inh | Bim-Mcl-1 | Mcl1-Noxa inh | 14-3-3 Bad PPI | Mcl1 Bid PPI
c1coc(-c2ccnc3nc(-n4cccc4)nn23)c1 | -11 | 6 | -4 | 62* | -2 | 8
CC(/C=N/NC(=O)CSc1nnc(SCc2ccccc2)s1)=C\c1ccco1 | -52 | 3 | -5 | 51* | -10 | 6
Fc1ccc(Cn2nnnc2C(c2ccc(Cl)cc2)N2CCSCC2)cc1 (stereo not given) | -25 | 9 | 43* | 11 | 53 | 14
COc1ccc2c(c1)O[C@H](c1ccc3c(c1)OCO3)[C@@H](OC(=O)N[C@H](C)C1CCCCC1)C2=O | 3 | 1 | 0 | -2 | 92* | 7
CCOC(=O)N1CCC(N2CCN(S(=O)(=O)c3ccc([N+](=O)[O-])cc3)CC2)CC1 | 7 | -6 | . | 27 | 19 | -7
CCCCCc1ccc(OCCOCCn2c[n+](C)c3ccccc32)c(CCCCC)c1 | 75* | 21 | -4 | 21 | 91* | 11
c1ccc(N2CCN(C3CCSC3)CC2)cc1 (stereo not given) | -4 | -1 | 0 | 14 | 71* | 17
CCOC(=O)Nc1ccc(C)cc1C | 117* | 8 | -4 | -5 | 4 | 13
COc1ccc(-c2cc(C(F)(F)F)nc(S(=O)(=O)CCCC(=O)Nc3cccnc3Cl)n2)cc1OC | -4 | 0 | -2 | -5 | -5 | -29
COc1ccc(-c2csc(NC(=S)NC(=O)c3cccs3)n2)cc1Br | -16 | -5 | . | 15 | -4 | 3
Cn1ncc(C(=O)N=S(C)(=O)c2ccccc2)c1[N+](=O)[O-] (stereo not given) | -8 | -3 | . | -8 | -2 | -15
Cc1ccc(-c2cc(C(=O)Nc3nccs3)c3ccccc3n2)o1 | -12 | -2 | -1 | 67* | 1 | -5
O=C(NC(NC(=S)Nc1ccccc1Cl)C(Cl)(Cl)Cl)c1cccc(Cl)c1 (stereo not given) | -14 | 3 | -16 | 8 | 2 | -50
Cc1ccc(CN2CCN(Cc3cn[nH]c3C3CCCCC3)CC2CCO)cc1 (stereo not given) | -4 | 4 | -4 | 8 | -5 | -31
NNC(=O)c1cc(O)c(O)c(O)c1 | 11 | -1 | 8 | 73* | 27 | -83
Cc1ccc(CNC(=O)c2ccc(-n3cccc3)cc2)cc1 | -24 | 38* | 3 | 81* | 31 | -61
CC(=O)CC(C)(C)NC(C)=S | -13 | 0 | . | -3 | -3 | -118
Cc1cccn2c(/C=N/OCc3cccc(F)c3)c(-c3ccc(Cl)cc3)nc12 | 3 | -5 | 1 | -18 | -2 | -51
CC1(C)CC2CC(C)(CN2/C=N/c2sc3c(c2C#N)CC(C)(C)NC3(C)C)C1 (stereo not given) | -13 | 0 | . | 3 | -6 | -29
COc1ccc(OCCC(=O)NCCN2CCOCC2)cc1 | -3 | 0 | -5 | 18 | 5 | 7
O=C(Cn1cc(SCc2ccc(F)cc2)c2ccccc21)N1CCOCC1 | -4 | -2 | -5 | -7 | 1 | -24
COc1cc(NC(=O)CN2CCN(Cc3ccc4c(c3)OCO4)CC2)cc(OC)c1 | 5 | 3 | -1 | 34 | 82* | 36
Cc1nc2c(c(N3CCOCC3)n1)OCC(=O)N2 | 8 | 2 | 0 | -7 | 74* | -19
CCC1=NN2C(=N)/C(=C/c3c(C)nn(-c4ccccc4)c3Cl)C(=O)N=C2S1 | -14 | 23 | -2 | 13 | 0 | -65
O=C(c1ccco1)N1CCN(C(c2ccc(Cl)cc2)c2nnnn2CC2CCCO2)CC1 (stereo not given) | -10 | -3 | -6 | 15 | 81* | 55*
Cc1cc(C)nc(NC(=NCCc2c[nH]c3ccccc23)NC(=O)C(C)(C)C)n1 | -2 | 0 | . | 24 | -16 | -31
